Drawing on PubChem BioAssay (EPA / NIEHS), this text covers AC50 and outcome for 17 compounds.

“And” between values parts separate entries of the source, which are not always exact repeats. Equal entries are not always repeated. More than one record can exist for a structure, and the calls need not agree. The source made the active and inactive calls. The calls were made as follows: active = hit-call score of the fitted dose curve at least 0.9, where 1 is the maximum; inactive = score below 0.9.

A short description of the assay: CCTE_Shafer_MEA_dev_per_burst_spike_percent: CCTE's Neural Network Formation Assay for Percent of Spikes in a Burst, Shafer Lab (AID 2284032). As for the experimental part: CCTE_Shafer_MEA_dev assay is conducted using Axion Biosystems 48 well microelectrode array (MEA) plates and Maestro recording system. Each well of the MEA plate contains a grid of 16 microelectrodes embedded in the culture surface. Electrically active cells, such as neurons, can be cultured over the electrodes, and electrical activity in these cells can be recorded extracellularly. The spontaneous firing of neurons is captured from each electrode on a microsecond timescale providing both temporally and spatially precise data. […] The CCTE_Shafer_MEA_dev assay uses primary cultures of rat cortical neurons. Recordings are made on days post-plating 5, 7, 9 and 12. As these cultures mature over time, neural networks develop functional activity and form cohesive networks in which electrical activity can be highly coordinated. CCTE_Shafer_MEA_dev_per_burst_spike_percent is 1 of 19 assay components of the CCTE_Shafer_MEA_dev assay. It measures the percentage of spikes (action potential firings) in a single-electrode burst (temporally-clustered group of spikes) as the total number spikes in bursts divided by the total number of spikes during a recording in a microelectrode array (MEA) using Axion Biosystems Maestro 768 channel amplifier with the AxIS adaptive spike detector. The percent of spikes in bursts is averaged across the actively bursting electrodes to report a well-mean value. To collapse across multiple recordings made on days post-plating 5, 7, 9 and 12, the trapezoidal area-under-the-curve of the component is calculated.Data from the assay component CCTE_Shafer_MEA_dev_per_burst_spike_percent was analyzed into 1 assay endpoint. This assay endpoint, CCTE_Shafer_MEA_dev_per_burst_spike_percent, was analyzed in the negative analysis fitting direction relative to DMSO as the negative control and baseline of activity. Using a type of functional reporter, gain or loss-of-signal activity can be used to understand electrical activity.
On the day prior to culture, each well was coated thoroughly with 150 uL of 0.05% polyethyleneimine (PEI, Sigma Cat P3143) in 50 mM HEPES (Sigma Cat H7523) at a pH of 8. The plate was incubated at 37C for one hour. PEI was rinsed out with 500 uL of sterile water three times. Plates were stored at 4C until the day of culture. This culture was plated at a seeding density of 1.5 x 10^5 cells/well on a 48-well MEA plate, prepared as described above. Cells were administered via a 25 uL media/laminin ([…]; Sigma Cat L2020-1MG) drop directly onto the microelectrode array, as adding the cells with the laminin results in better attachment than pre-coating with laminin. After 2 hours, an additional 475 uL of cortical media was added and the cells returned to the incubator. Exposure starts at day 0 of plating and is continued over twelve days of network development until the experiment is terminated. Cells are fed with fresh medium on DIV 5 and 9, following the recordings on those days. The entire volume of media in the well is exchanged and any vehicle or compound treatment is renewed. Complete details are found in OP-NHEERL/ISTD/SBB/TJS/2015-03-r0 (available on request, email shafer.tim@epa.gov). Measurement of the electrical activity is non-invasive, and recordings can be made from the same plate over multiple different days of the culture. In cortical neurons, this allows for the measurement of extracellular action potentials over the period during which networks form in the MEA plate.
By AC50 is commonly meant the concentration giving half of the maximal activity seen. In the case of `ClC1=C(Cl)[C@]2(Cl)[C@@H]3[C@@H](Cl)[C@H]4O[C@H]4[C@@H]3C1(Cl)C2(Cl)Cl`, the AC50 is 25.3 µM (active).

Turning to `O=S(=O)(O)C(F)(F)C(F)(F)C(F)(F)C(F)(F)F`, the result was inactive. `O=C(O)C(F)(F)C(F)(F)C(F)(F)C(F)(F)C(F)(F)C(F)(F)C(F)(F)C(F)(F)F`: the compound was called inactive.

For the compound `O=C(O)C(F)(F)C(F)(F)C(F)(F)C(F)(F)C(F)(F)F`, the outcome was inactive. As for `CO/C=C(/C(=O)OC)c1ccccc1COc1cccc(C(F)(F)F)n1`, the AC50 is 822 nM (active) and 381 nM (active).

Consider `ClC(Cl)=C(c1ccc(Cl)cc1)c1ccc(Cl)cc1`, for which the AC50 was 5.67 µM (active). As to `ClC1=C(Cl)[C@]2(Cl)[C@@H]3[C@H]4C[C@H]([C@@H]5O[C@H]45)[C@@H]3[C@@]1(Cl)C2(Cl)Cl`, the result was inactive. With `CCOP(=S)(OCC)SCSC(C)(C)C`, the AC50 was 23.1 µM (active) and 27.1 µM (active). Take `COc1ccc(O)c(C(C)(C)C)c1`: the result was inactive. `CCC(C)(c1ccc(O)cc1)c1ccc(O)cc1`: the outcome was inactive.

`NS(=O)(=O)C(F)(F)C(F)(F)C(F)(F)C(F)(F)C(F)(F)C(F)(F)C(F)(F)C(F)(F)F`: the compound was classed as inactive and the AC50 was 15 µM (active). On the same counts, the results for `Oc1ccc(C(c2ccc(O)cc2)(C(F)(F)F)C(F)(F)F)cc1` are “inactive” and 16.7 µM (active). Take `c1cc2ccc3cccc4ccc(c1)c2c34`: the compound was called inactive. As for `Clc1ccc(C(c2ccccc2Cl)C(Cl)(Cl)Cl)cc1` (centres undefined), the AC50 is 1.99 µM (active). `C=CC(N)=O`: the compound was called inactive.

`O=S(=O)(O)C(F)(F)C(F)(F)C(F)(F)C(F)(F)C(F)(F)C(F)(F)F`: the compound was called inactive.

Turning to `ClC1=C(Cl)[C@]2(Cl)[C@@H]3[C@@H]4C[C@@H]([C@H]5O[C@@H]45)[C@@H]3[C@@]1(Cl)C2(Cl)Cl`, the AC50 was 24.2 µM (active).
